YopH PTP inh: blocks Yersinia enterocolitica YopH tyrosine phosphatase. fluorescence Ex485/Em525. inhibition, % (concentration not given with the values). hit rate 0.16% among 140,000. AID 898; in the data active = inhibition above about 50%
RmlC RmlD mix: RmlC/RmlD inhibition, mixture screen | hit rate 0.39% among 110,000 | RmlC/RmlD coupled enzyme inhibition, 384-well mixture HTS | inhibition, % at 5.5 µM; in the data active = inhibition above about 30%, passing the limit was not always enough
RmlCD fluor art: RmlC/RmlD fluorescence artifact, counter-screen | hit rate 96% among 360 | RmlC/RmlD assay fluorescence artifact counter-screen | calls only | shares compounds with RmlC RmlD mix | AID 1696; call rule not given here;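 note: compound alone with no enzyme and no substrates present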
* = called active by the depositor. A selection: hits, their analogues and other compounds. The true share with any hit is near 0.44%.

How did COc1ccc(C2CC(c3ccccc3)=NN2c2ccc(/C=N/NC(=O)c3ccncc3)cc2)cc1 (stereo not given) do in these assays?
YopH PTP inh: -8; RmlC RmlD mix: 8

What do the screens show for `CCOC(=O)c1cc2cc3ccccc3cc2[nH]1`?
YopH PTP inh: -26; RmlC RmlD mix: 125*; RmlCD fluor art: active

Results for Cc1nn(CC(=O)NCc2ccc(Cl)cc2)c(C)c1[N+](=O)[O-] ?
YopH PTP inh: -24

What do the screens show for `Cc1ccn2c(C(=O)c3ccc(Cl)cc3)cnc2c1`?
YopH PTP inh: -18; RmlC RmlD mix: -13

Results for Cc1cc(NCCCN(C)C)n2nc(-c3cccs3)cc2n1 ?
YopH PTP inh: -17; RmlC RmlD mix: -10

What do the screens show for `Fc1ccc(-c2csc3[n+]2CCS3)cc1`?
YopH PTP inh: -9; RmlC RmlD mix: 4

How did COc1ccc(-c2ncncc2-c2csc(C)n2)c(O)c1OC do in these assays?
YopH PTP inh: 8; RmlC RmlD mix: 16

What do the screens show for `CC1(C)Cc2nc(NCCCO)c(C#N)cc2CO1`?
YopH PTP inh: -47; RmlC RmlD mix: 44*; RmlCD fluor art: active

Results for O=C(C1=C[C@H](c2coc3ccccc3c2=O)C[C@H](OCCCCO)O1)N1CCN(Cc2ccc3c(c2)OCO3)CC1 ?
RmlC RmlD mix: 10

How did Cc1cc(=O)oc2c(CN(CC(C)C)CC(C)C)c(O)ccc12 do in these assays?
YopH PTP inh: -31; RmlC RmlD mix: 105*; RmlCD fluor art: active

How did CC(C)CN(Cc1c(O)ccc2c3c(c(=O)oc12)CCC3)CC(C)C do in these assays?
YopH PTP inh: -112; RmlC RmlD mix: 95*; RmlCD fluor art: active

What do the screens show for `COCCCn1c(=O)/c(=C\c2ccccc2OC(F)F)s/c1=C(/C#N)C(=O)NC(C)C`?
YopH PTP inh: -16

How did Cc1ccc(N(C)S(=O)(=O)c2cccc(C(=O)Oc3ccc4c(C)cc(=O)oc4c3)c2)cc1 do in these assays?
YopH PTP inh: -20

Results for COc1ccc(-c2oc3ccc(N4CCOCC4)cc3c2C#CC2(O)CCCCC2)cc1 ?
RmlC RmlD mix: -461

How did CCOc1ccc(C(=O)NCc2ccccn2)cc1 do in these assays?
YopH PTP inh: -38; RmlC RmlD mix: -31

What do the screens show for `O=C(O)c1cc(-c2ccco2)nc2ccccc12`?
YopH PTP inh: -22; RmlC RmlD mix: 54*; RmlCD fluor art: active

How did CC(=O)c1c(C)[nH]c(C(=O)OCC(=O)Nc2ccc(Cl)cc2[N+](=O)[O-])c1C do in these assays?
YopH PTP inh: -26

How did COC(=O)C1=CNC=C(C(=O)OC)C1c1cccc(OC)c1 do in these assays?
YopH PTP inh: -27; RmlC RmlD mix: 50*; RmlCD fluor art: active

What do the screens show for `CCOC(=O)c1ccc(S(=O)(=O)Nc2ccc3cn[nH]c3c2)cc1`?
YopH PTP inh: -34; RmlC RmlD mix: -4

Results for O=c1oc2c(CN3CCOCC3)c(O)ccc2c2c1CCC2 ?
YopH PTP inh: -29; RmlC RmlD mix: 100*; RmlCD fluor art: active

What do the screens show for `COC(=O)c1ccc(S(=O)(=O)c2ccccc2)c(N)c1`?
YopH PTP inh: -8; RmlC RmlD mix: -4

How did CCC1=C(OC(=O)N(CC)CC)N2C(=O)OC(=NCC3CC3)[C@]2(C)[C@H]2C1=CC[C@H]1C(=O)N(CC)C(=O)[C@H]12 do in these assays?
RmlC RmlD mix: -9

How did COCC(C)OC(=O)c1c(N)n(Cc2ccco2)c2nc3ccccc3nc12 (stereo not given) do in these assays?
YopH PTP inh: -46; RmlC RmlD mix: 56*; RmlCD fluor art: active

Results for CC(C)OC(=O)C(C)Oc1ccc(C(=O)NCCc2ccccc2)cc1 (stereo not given) ?
YopH PTP inh: -9; RmlC RmlD mix: 3

What do the screens show for `Cc1ccc(Cn2c(=O)n(Cc3ccco3)c(=O)c3ccccc32)cc1`?
YopH PTP inh: -31; RmlC RmlD mix: -12

What do the screens show for `CC(=O)Nc1ccc(SC(C)C(=O)NC(N)=O)cc1` (stereo not given)?
YopH PTP inh: -4; RmlC RmlD mix: 4

How did c1ccc(-c2cn3c(n2)SCC3)cc1 do in these assays?
YopH PTP inh: -15; RmlC RmlD mix: 0

Results for COc1ccc(-c2c[n+]3c4n2CCCCC4=C(c2ccccc2)C3)cc1 ?
YopH PTP inh: -42; RmlC RmlD mix: 91*; RmlCD fluor art: active

What do the screens show for `COC(=O)c1c(N)n(-c2ccc(NC(C)=O)cc2)c2nc3ccccc3nc12`?
YopH PTP inh: 44; RmlC RmlD mix: 64*; RmlCD fluor art: active

What do the screens show for `COc1ccc(Oc2c(C)oc3c(CN4CCOCC4)c(O)ccc3c2=O)cc1`?
YopH PTP inh: -12; RmlC RmlD mix: 10

What do the screens show for `CCCc1c(-c2ccc(O)cc2)nn(-c2ccc(O)cc2)c1-c1ccc(O)cc1`?
RmlC RmlD mix: -14

What do the screens show for `CN(C(=O)c1ccc(C#N)cc1)c1nnc(-c2ccccn2)s1`?
YopH PTP inh: 37; RmlC RmlD mix: 40*; RmlCD fluor art: inactive

What do the screens show for `COC(=O)[C@@H](NC(=O)Nc1cccc(Br)c1)C(C)C`?
YopH PTP inh: -8

Screening data: PubChem BioAssay, several laboratories
